# Key:
# Assay in all cases: PBM binding z-score (relative to random genomic background probes); higher = stronger binding; sequences stand for … in GC…GCGATTGACAGCGTAGAATGAAGG
# [1] = tested on: RARb homodimer (NR concentration 270 nM)
# How it was run: (§1)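 Binding buffer was PBS pH 7.4 with 2% milk, 0.02% Triton X-100, 1 mM DTT, 0.2 mg/mL BSA and 0.4 mg/ml salmon testes DNA. In it, ligand-free nuclear receptor dimers were incubated 1 h on custom Agilent 4×180K protein-binding microarrays carrying double-stranded probes. Antibodies against each partner (one per run) detected binding, and z-scores were calculated against random background probes after regression normalization of scanned fluorescence.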
# [2] = tested on: RARg:RXRa (NR concentration 270 nM, RXRa partner concentration 90 nM)
# How it was run: as §1
# [3] = tested on: RARg homodimer (NR concentration 270 nM)
# How it was run: as §1
# [4] = tested on: RXRa DBDmut IVT, anti-RXR (DBD mutation: RXRa K156A/R161A, NR concentration 90 nM)
# How it was run: as §1
# [5] = tested on: RXRa homodimer (NR concentration 180 nM)
# How it was run: as §1
# [6] = tested on: THRa:RXRa (NR concentration 90 nM, RXRa partner concentration 90 nM)
# How it was run: as §1
# [7] = tested on: THRa homodimer (NR concentration 90 nM)
# How it was run: as §1
# [8] = tested on: VDR:RXRa (NR concentration 270 nM, RXRa partner concentration 90 nM)
# How it was run: as §1
# [9] = tested on: VDR homodimer (NR concentration 270 nM)
# How it was run: as §1
Sequence,PBM binding z-score [1],PBM binding z-score [2],PBM binding z-score [3],PBM binding z-score [4],PBM binding z-score [5],PBM binding z-score [6],PBM binding z-score [7],PBM binding z-score [8],PBM binding z-score [9]
TCTCGGCGGACACGAAAGGTCAGAGCTCGACATC,4.12,4.12,4.06,0.462,3.66,2.55,0.2,2.19,0.543
CCTTACGGGTCACGAGGTTATACCACGACGAGCG,3.83,6.22,5.35,1.77,7.21,3.84,1.13,5.37,2.24
CCTCGGAGGACAAAAGGAGGTCAGAGCTGCCAGA,3.07,3.24,2.75,0.256,1.82,2.5,0.878,1.97,1.23
TGTCAAAGTTCATAGGTAACGTAAGTATCCACAC,3.62,5.31,5.2,4.28,5.16,2.58,-0.00989,4.67,4.46
ATCTCTAGGTAAAGTTCAGTGTAAGATCGATAGA,2.72,2.02,2.42,1.71,1.19,1.65,0.624,2.12,2.46
TTACCAAGGTGAGCTGAGGTCGTTGACCCAACTC,2,1.58,0.471,0.101,2.03,4.79,2.16,3.96,1.65
CCTCGGAGGACCACAGGAGGTCAGAGCTGCCAGA,3.17,2.2,2.01,-0.446,1.85,2.76,0.73,1.43,0.746
TCAGACAGGTGAAGGTAACTCTGGTACGCAGTCG,0.721,0.492,0.535,1.03,0.951,1.01,0.16,0.577,0.154
AGAATGAGTTTAAGATCAGGGAAACAGAATACAT,-0.102,0.254,0.612,2.68,0.484,0.276,-0.184,0.803,2.06
TAGCCTAGGTCATTCATGGGCCAGTATAGAAAGC,2.52,4.74,4.57,1.84,3.2,2.71,0.289,2.16,0.945
GCTTACGGGTCAAAGGTTAGAGCATGAATAGAAT,3.1,6.33,4.54,2.02,8.91,3.6,-0.338,4.84,0.946
CCTTACGGGTCAAGCTTATAGCACGGGTGGTACG,2.82,4.93,4.64,1.11,5.08,2.23,-0.294,3.11,0.754
GATACAGGGTCAAGGGCAGAGTACGCGTATTGAT,3.91,5.63,5.26,2.38,6.19,3.7,1.49,4.62,3.28
GCTAGTTGGCCAGTAAAAGGTCACACACCGGTCG,5.19,5.15,4.08,0.252,5.46,3.55,1.33,3.73,1.49
GGAACGAGGGCTTTCGAGTTGATAGCATGGCGAT,-0.798,-0.258,-0.353,0.228,-0.0785,0.893,-0.983,-0.0757,0.344
TGAATGAGGTTATAAGATCAGGTAACGTTGCAAA,0.391,1.41,1.13,0.758,1.87,2.61,1.06,1.14,0.507
